Our source for the cell viability values is the supplement of paper PMC10981050.

Molecules are shown by their SMILES. Where a name gives a salt, the structure may show the parent alone.

The subject of this test is K562. Nature of the test: cell viability relative to vehicle control; higher = less cytotoxic. To be noted: 10 µM; SRSF2 genotype: SRSF2 wt/wt. The essentials: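 Four leukaemia lines, as CRISPR-edited mutant clones and isogenic wild-type clones, were tested against Selleck bioactive, kinase and epigenetic probe libraries after removal of identity-inconsistent compounds. Cells were exposed to a single 10 µM dose for 48 h, and CellTiter-Glo luminescence was then read. Viability was calculated relative to the on-plate vehicle control.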
What is called cell viability is a read-out of living cells in per cent, often relative to untreated cells. As for `O=C(Nc1cccc(Cl)c1)Nc1ncc(CCNc2ncnc3ccsc23)s1` [SNS-314 Mesylate], the cell viability is 75.3%.

As to `O=C(c1cn(Cc2cncn2Cc2ccc(Br)cc2)cc1-c1cccc2ccccc12)N1CCOCC1`, the cell viability amounted to 47.2%.

For the compound `COc1cc(N2CCN(C)CC2)ccc1Nc1nccc(-c2cn(C)c3cnccc23)n1`, the cell viability was determined as 79.2%.

With `O=c1c(-c2ccc(O)cc2)coc2cc(O[C@@H]3O[C@H](CO)[C@@H](O)[C@H](O)[C@H]3O)ccc12` [Daidzin], the cell viability turned out to be 96.3%.

For `COc1nc(C)cnc1NS(=O)(=O)c1cccnc1-c1ccc(-c2nnco2)cc1` [Zibotentan (ZD4054)], the cell viability came to 98.4%.

For `Nc1ccc(-c2cccc(C(=O)Nc3cnc4nc(N5CCOCC5)oc4c3)n2)cn1`, the cell viability turned out to be 91.5%.

Regarding `C[C@@H]1CC[C@@]2(OC1)O[C@H]1C[C@H]3[C@@H]4CC=C5C[C@@H](O[C@@H]6O[C@H](CO)[C@@H](O)[C@H](O)[C@H]6O)CC[C@]5(C)[C@H]4CC[C@]3(C)[C@H]1[C@@H]2C` [Trillin], the cell viability worked out at 94%.

As for `CCCC(C)NC(=O)c1ccc(Cl)c(Cl)c1` (stereo not given), the cell viability is 105%.

On to `C[C@@H]1C/C=C/C=C/C=C/C=C/[C@H](O[C@@H]2O[C@H](C)[C@@H](O)[C@H](N)[C@@H]2O)C[C@@H]2O[C@](O)(C[C@@H](O)C[C@H]3O[C@@H]3/C=C/C(=O)O1)C[C@H](O)[C@H]2C(=O)O` [Natamycin], for which the cell viability stood at 102%.

For the compound `CN1CCN(c2ccc(Nc3ncc4cc(C#N)c(=O)n(C5CCCC5)c4n3)cc2)CC1`, the cell viability turned out to be 87.8%.

On to `COc1ccc(-c2oc3c(CC=C(C)C)c(O[C@@H]4O[C@H](CO)[C@@H](O)[C@H](O)[C@H]4O)cc(O)c3c(=O)c2O[C@@H]2O[C@@H](C)[C@H](O)[C@@H](O)[C@H]2O[C@@H]2O[C@@H](C)[C@H](O)[C@@H](O)[C@H]2O)cc1` [Epmedin C], for which the cell viability was determined as 106%.

As for `CC1=C(CC[C@@H](C)CO[C@@H]2O[C@H](CO)[C@@H](O)[C@H](O)[C@H]2O)O[C@H]2C[C@H]3[C@@H]4CC=C5C[C@@H](O[C@@H]6O[C@H](CO)[C@@H](O[C@@H]7O[C@@H](C)[C@H](O)[C@@H](O)[C@H]7O)[C@H](O)[C@H]6O[C@@H]6O[C@@H](C)[C@H](O)[C@@H](O)[C@H]6O)CC[C@]5(C)[C@H]4CC[C@]3(C)[C@@H]12` [Pseudoprotodioscin], the cell viability was determined as 110%.

Regarding `O=C(NC[C@H](O)CN1CCc2ccccc2C1)c1cc(NC2COC2)ncn1`, the cell viability is 95.6%.

Take `CCCc1cc(C)[nH]c(=O)c1CNC(=O)c1cc(-c2ccc(N3CCN(C)CC3)nc2)nc2c1cnn2C(C)C`: the cell viability is 20.9%.

Consider `Cc1cc(NS(=O)(=O)c2ccc(N)cc2)nc(C)n1` [sulfaisodimidine], for which the cell viability amounted to 112%.

Turning to `Cn1cnc(-c2cc3nccc(Oc4ccc(NC(=S)NC(=O)Cc5ccccc5)cc4F)c3s2)c1`, the cell viability came to 71.9%.

`Fc1ccc(C(c2ccc(F)cc2)N2CCN(C/C=C/c3ccccc3)CC2)cc1` [Flunarizine 2HCl]: the cell viability was 72.8%.

In the case of `CNc1cccc(CCOc2ccc3c(c2)CN(CC(F)(F)F)C(=O)[C@H](CC(=O)O)C3)n1`, the cell viability is 91.5%.

`Cc1cccc(-c2[nH]c(C(C)(C)C)nc2-c2ccc3c(c2)OCO3)n1`: the cell viability turned out to be 47.6%.

Take `CCOc1ccc(Cc2cc([C@]34OC[C@](CO)(O3)[C@@H](O)[C@H](O)[C@H]4O)ccc2Cl)cc1` [Ertugliflozin]: the cell viability was 104%.

In the case of `COC(=O)[C@H](c1ccccc1Cl)N1CCc2sccc2C1` [Clopidogrel (Plavix)], the cell viability came to 94.4%.

Regarding `CCCCCCCCCCCCCCCC(=O)OC` [Methyl palmitate], the cell viability is 100%.

Regarding `O=[N+]([O-])c1ccc(S(=O)(=O)N2CCN(c3ccnc4cc(Cl)ccc34)CC2)c([N+](=O)[O-])c1`, the cell viability stood at 71.8%.

In the case of `Clc1ccc(COC(Cn2ccnc2)c2ccc(Cl)cc2Cl)c(Cl)c1` (stereo not given) [Miconazole (Monistat)], the cell viability stood at 62.2%.

Take `C[n+]1cc2c3c(ccc2c2ccc4cc5c(cc4c21)OCO5)OCO3` [Sanguinarine chloride]: the cell viability came to 0.74%.

As to `CC1(C)Cc2c(sc(NC(=O)c3ccn[nH]3)c2C(N)=O)C(C)(C)O1`, the cell viability is 109%.

For `CCN=C1N[C@@H]2[C@@H](O)[C@H](O)[C@@H](CO)O[C@@H]2S1` [Thiamet G], the cell viability was 101%.

Consider `O=C(c1cccc(Cl)c1F)N1CCN(Cc2cccc(Nc3nccs3)n2)CC1`, for which the cell viability amounted to 56.6%.

As for `O=C(Cn1ccnc1[N+](=O)[O-])NCc1ccccc1` [Benznidazole], the cell viability came to 95.9%.

Take `CC[C@@]1(O)C(=O)OCc2c1cc1n(c2=O)Cc2cc3cc(O)ccc3nc2-1` [Hydroxy Camptothecine]: the cell viability is 9.83%.
